HDAC3 inh = blocks human histone deacetylase 3; O15379; recombinant HDAC3, fluorogenic peptide/trypsin coupled, fluorescence; inhibition, % at 8.3 µM; 320,000 compounds, 0.15% hits; in the data active means inhibition above about 26%, passing the limit was not always enough; inconclusive means no clear call, values can overlap the other calls
Rtt109 HAT inh = inhibitors of Candida albicans Rtt109/Vps75 histone acetyltransferase; inhibition, % at 34.9 µM; Q5AAJ8; 330,000 compounds, 0.16% hits; purified Rtt109/Vps75, ThioGlo CoA-SH fluorescence, 4 h;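 active means inhibition of at least 50% in every replicate; inconclusive means best replicate reaches 50% inhibition but some replicates fall short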
GRK2 aptamer HTS = inhibitors of human GRK2 displacing RNA aptamer; P25098; bead flow cytometry, FAM-aptamer displacement from GRK2; inhibition of aptamer binding, % at 10 µM; 330,000 compounds, 0.59% hits; AID 488847;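 active means inhibition of aptamer binding above 40%, roughly 3 SD of noise, on plates passing a quality check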;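 further: median bead fluorescence of bound FAM aptamer so fluorescent compounds give negative values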
Efflux pump mplx = inhibitors of Candida antifungal efflux pumps expressed in yeast. S. cerevisiae Candida pump triplex, Nile Red efflux. inhibition, % at 10 µM. 330,000 compounds, 0.44% hits. AID 485275;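 active means plate passing quality check with inhibition over a set limit, or well fluorescence over plate mean plus 4 SD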;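 further: Nile Red retained in pooled yeast measured as flow cytometry median fluorescence; 0% = buffer negative control and 100% = Enniatin B positive control; higher means more Nile Red kept so more efflux inhibition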
ALR inh = human ALR oxidase inhibition via reduced H2O2. purified ALR, DTT oxidation, H2O2 HRP-luminol luminescence. inhibition, % (concentration not given with the values). 290,000 compounds, 3.8% hits. AID 485317;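 active means mean replicate inhibition above about 79%, with every replicate also reaching it, limit read from the data; inconclusive means only one of the two criteria met; inactive means mean below limit and not every replicate reaching it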
Target sequence (P55789 whole entry, looked up): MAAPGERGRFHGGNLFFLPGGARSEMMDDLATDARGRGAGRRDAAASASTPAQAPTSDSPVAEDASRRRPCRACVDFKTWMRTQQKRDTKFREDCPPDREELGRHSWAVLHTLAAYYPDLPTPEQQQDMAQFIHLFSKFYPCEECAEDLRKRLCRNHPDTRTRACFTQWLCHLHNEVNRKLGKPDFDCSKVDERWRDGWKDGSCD
Rce1 inhib = yeast Ras-converting enzyme inhibition; yeast membranes, quenched prenylated peptide cleavage fluorescence; 290,000 compounds, 0.27% hits; calls only; Q03530;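 active means fall in fluorescence gain of 50% or more versus controls, with final raw signal at or below 3038400; inconclusive means same 50% fall but final raw signal above 3038400; inactive means fall in fluorescence gain under 50%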;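 further: plate controls were neutral control wells for no effect and wells lacking membranes for full effect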
Target sequence (Q03530 whole entry, looked up): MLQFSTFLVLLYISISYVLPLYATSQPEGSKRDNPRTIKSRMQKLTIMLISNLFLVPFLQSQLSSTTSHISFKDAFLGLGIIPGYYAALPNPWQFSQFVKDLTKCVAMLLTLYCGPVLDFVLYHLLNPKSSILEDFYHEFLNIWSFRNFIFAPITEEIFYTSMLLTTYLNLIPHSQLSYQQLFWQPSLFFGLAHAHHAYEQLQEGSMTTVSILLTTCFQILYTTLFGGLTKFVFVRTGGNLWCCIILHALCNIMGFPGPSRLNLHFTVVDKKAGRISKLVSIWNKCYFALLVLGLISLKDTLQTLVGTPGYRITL
Starred values were filed as active, the others as inactive; i = inactive; ? = inconclusive; · = no result given; + = active, no number. Shown are actives, neighbours in structure and some others; about 4.5% of the full set was active somewhere.

SMILES	HDAC3 inh	Rtt109 HAT inh	GRK2 aptamer HTS	Efflux pump mplx	ALR inh	Rce1 inhib
Cc1cc(=O)oc2cc(OCCSCCN3CCCCC3)ccc12	-3.2	·	1.0	-0.2	98.8*	i
O=C(Nc1ccc(Cl)cc1F)C1CCN(S(=O)(=O)c2cccc3nonc23)CC1	-3.7	9.7	0.0	0.2	0.9	i
CC(C)c1ccc(/C=N/Nc2ccc(C(=O)O)cc2)cc1	5.9	12.5	0.0	-0.1	98.2*	·
COc1ccc(C(C)=O)cc1CSc1ncccn1	-3.7	-16.2	0.0	-0.1	43.9	i
COc1ccccc1-c1nc(S(=O)(=O)c2ccccc2)c(N2CCOCC2)o1	1.4	-4.7	4.0	0.0	1.9	i
COc1ccc(CNc2nc(-c3cccnc3)nn2C(=O)C(C)C)cc1	·	30.4	·	·	·	i
CCOc1cc(C2C(C#N)=C(N)Oc3n[nH]c(-c4ccccc4)c32)ccc1O (stereo not drawn)	6.7	20.8	0.0	0.0	96.8*	i
Nc1n[nH]c(N)c1N=Nc1ccccc1F	11.3	-0.1	0.0	-0.1	17.8	i
Cc1ccc([N+](=O)[O-])cc1S(=O)(=O)Nc1cccc(S(=O)(=O)NC2=NCCC2)c1	-1.4	-0.3	1.0	-0.1	·	·
Cc1c(C(=O)NNC(=S)Nc2ccc(S(N)(=O)=O)cc2)oc2ccccc12	8.1	20.6	0.0	-0.2	99.0*	i
NS(=O)(=O)c1ccc(NC(=S)NC(=O)c2ccc(Br)o2)cc1	0.3	2.2	0.0	0.4	-3.6	i
Cc1[nH]c(=O)[nH]c(=O)c1S(=O)(=O)N1CCN(c2ccccc2F)CC1	15.0	-6.1	0.0	0.0	-10.1	i
CCOc1ccc(Nc2ccnc3cc(Cl)ccc23)cc1	7.2	26.7	0.0	-0.1	-2.6	i
COCCn1c(SCc2cnc(-c3ccccc3)s2)nnc1-c1ccncc1	-1.7	6.1	0.0	-0.2	98.6*	i
COCCNC(=O)C(OC(=O)c1ccco1)c1ccccc1F (stereo not drawn)	-3.7	4.0	0.0	0.0	-16.8	i
Cc1cccc2nc(-c3cccnc3)c(Nc3ccccc3)n12	-1.4	-4.1	0.0	-0.2	97.4*	i
CC(C)N(C(=O)[C@H]1CC(CC(=O)NCc2cccc(C(F)(F)F)c2)C(=O)N2CCc3c([nH]c4ccccc34)[C@]12C)C(C)C (stereo partly drawn)	?	1.6	7.0	0.0	·	·
COC(=O)Cn1c(=NC(=O)c2ccc([N+](=O)[O-])s2)sc2cc(Br)ccc21	10.8	·	5.0	0.8	98.0*	i
COc1ccc(OC)c(C2C3=C(COC3=O)Nc3cc4c(cc32)OCO4)c1 (stereo not drawn)	-1.1	-3.4	0.0	0.0	99.0*	i
CSc1ccc(C2C(C(=O)c3ccco3)=C(O)C(=O)N2c2nnc(SC)s2)cc1 (stereo not drawn)	2.1	?	4.0	0.1	98.1*	i
COc1cccc(/C=C2\Oc3cc(OCC(=O)N4Cc5ccccc5C[C@H]4C(=O)O)ccc3C2=O)c1	9.2	1.6	10.0	0.5	98.5*	i
CCCCNC(=O)CS(=O)Cc1nc(-c2cccc(Cl)c2)oc1C (stereo not drawn)	0.3	6.2	2.0	0.1	99.5*	i
C=CCn1c(SCc2csc(-c3ccc(C)cc3)n2)nnc1-c1ccccc1OC	4.0	5.4	2.0	-0.1	98.5*	i
CC(Sc1nnc(-c2ccncc2)n1C)C(=O)Nc1nccs1 (stereo not drawn)	1.6	-3.8	0.0	0.0	-0.8	i
COc1cc(C(=S)N(C)C)ccc1O	4.3	5.1	2.0	-0.1	92.1*	i
SMILES	HDAC3 inh	Rtt109 HAT inh	GRK2 aptamer HTS	Efflux pump mplx	ALR inh	Rce1 inhib
CCC(NC(=O)OCc1ccccc1)C(=O)Oc1ccc2ccc(=O)oc2c1 (stereo not drawn)	-203.5	-4.6	1.0	0.2	17.8	?
Cn1ccc(C(=O)Nc2sc3c(c2C(N)=O)CCCCC3)n1	-1.0	3.1	0.0	-0.1	?	·
O=C(O)c1cc(O)ccc1NC(=O)c1cccc2ccccc12	-4.3	11.2	1.0	0.0	95.5*	i
Oc1ccc(-c2nc3ncccn3c2Nc2ccc3c(c2)OCO3)cc1	6.1	2.0	2.0	-0.1	99.3*	i
Cc1ccc(-c2csc(NC(=O)CSc3nc(C)cc(=O)[nH]3)n2)cc1	1.0	·	13.0	0.0	98.9*	i
S=c1[nH]nc(COc2ccccc2)n1/N=C/c1ccc(Cl)c(Cl)c1	4.5	12.1	4.0	0.1	·	i
Cn1c(=O)[nH]c(=O)c2c1[nH]c(=S)n2Cc1ccc(Cl)cc1	6.8	-0.3	0.0	0.0	98.8*	i
O=C(CCNC(=O)c1ccc([N+](=O)[O-])cc1)NCc1ccco1	-0.9	11.8	3.0	0.4	·	·
COCCN(C(=O)c1snc(C(N)=O)c1N)C(C(=O)NC1CCCCC1)c1ccc(F)cc1 (stereo not drawn)	-1.4	0.8	3.0	0.7	-15.2	i
CCN(CC)c1ccc(NC(=O)COC(=O)CCC(=O)c2cccs2)cc1	0.8	-5.1	3.0	0.1	99.1*	·
CCc1nc(SCC(=O)Nc2nc3c(s2)CCCC3)c2ccccc2n1	-7.0	-4.9	4.0	0.0	99.3*	i
Cc1ccc(NC(=O)Cc2cc(C(=O)O)c3ccccc3n2)c(C)c1	3.7	4.1	0.0	0.1	1.7	i
CCN(CCCNC(=O)Cn1cc2c(n1)CCCC2)c1cccc(C)c1	-0.7	12.8	0.0	-0.2	98.9*	i
CC(C)(C)NC(=O)c1ccccc1NC(=O)C1CC(=O)N(C2CCCCC2)C1 (stereo not drawn)	9.2	5.5	0.0	-0.1	-2.9	i
Cn1c(SCC(=O)c2ccc(O)c(O)c2)nnc1-c1cccs1	3.2	-0.1	6.0	-0.1	99.0*	i
Cc1ccc(NC(=S)Nc2ccc3[nH]c(=O)[nH]c3c2)cc1C	-5.4	1.6	2.0	0.0	90.0*	i
CN(C)c1ccc(N=Nc2cccc3ccoc23)cc1	5.0	-5.3	0.0	-0.2	85.8*	i
Cc1ccc(NC(=O)C2CCN(S(=O)(=O)c3c(C)nn(C)c3C)CC2)c(Cl)c1	-11.9	-2.3	0.0	0.2	-3.5	i
CCCN(CCC)c1ccc(/C=N/NC(=O)CN2CCOCC2)cc1	-13.8	-15.0	1.0	-0.2	99.1*	i
CC(C(=O)NC(=O)NC1CCCCC1)N1CCN(c2ccc(O)cc2)CC1 (stereo not drawn)	4.6	12.3	4.0	-0.3	99.2*	·
CCc1n[nH]c(=S)n1/N=C/c1cc(Br)c(O)c(OC)c1	11.8	-0.1	1.0	-0.1	68.3	i
CC(C)CCNc1nc(N)c([N+](=O)[O-])c(N2CCCCCC2)n1	0.0	-2.0	2.0	-0.1	-6.3	i
Cc1ccccc1Nc1c(-c2cccnc2)nc2ccc(Br)cn12	5.1	-4.7	1.0	0.0	65.6	i
CCOc1ccc(CSC2=NCCN2)cc1Cl	-6.8	8.2	0.0	0.1	100.0*	i
Cc1cc(NC(=O)CN2C(=O)c3ccccc3S2(=O)=O)no1	-2.4	-10.3	3.0	-0.2	-14.0	i
COc1cc(/C=N/NC(=O)C(=O)/C=C2\NC(C)(C)Cc3ccccc32)ccc1O	4.1	11.7	1.0	0.0	82.0*	i
COc1ccc(C(=O)NCC(c2cccnc2)N2CCN(c3ccc(F)cc3)CC2)cc1OC (stereo not drawn)	0.6	1.6	0.0	-0.2	85.5*	·
Cc1noc(C)c1S(=O)(=O)N1CCC(C(=O)N2CCC(C)CC2)CC1	0.0	-14.9	0.0	-0.2	-2.4	i
